Holding throughout (assay): PBM; 200 nM protein, PBS
What all share (settings): dsDNA, one strand shown

The target in assay [1] is HOXB4 (Homo sapiens, UniProt P17483 148-234).
The target in assay [2] is HOXA4 (Homo sapiens, UniProt Q00056 201-287, W262R).
Assay [3] deals with HOXA2 (Homo sapiens, UniProt O43364 129-215, R185T).
Assay [4] has as its target HOXA4 (Homo sapiens, UniProt Q00056 201-287, R217L).
In assay [5] the target is HOXB4 (Homo sapiens, UniProt P17483 148-234, V174I).
For assay [6], the target named is HOXA2 (Homo sapiens, UniProt O43364 129-215, R185K).
Sequence of HOXA2 (Homo sapiens, UniProt O43364 129-215, R185K) (O43364 129-215 R185K): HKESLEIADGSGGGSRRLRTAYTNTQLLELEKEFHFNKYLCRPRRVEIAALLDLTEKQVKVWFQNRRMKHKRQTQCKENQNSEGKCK
The target of assay [7] is HOXA4 (Homo sapiens, UniProt Q00056 201-287).
Sequence of HOXA4 (Homo sapiens, UniProt Q00056 201-287) (Q00056 201-287): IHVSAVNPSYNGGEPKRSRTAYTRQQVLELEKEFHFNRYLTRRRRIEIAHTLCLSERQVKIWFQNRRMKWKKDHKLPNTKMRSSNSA
Assay [8] addresses HOXA2 (Homo sapiens, UniProt O43364 129-215, Y150S).
Assay [9] concerns the target HOXA4 (Homo sapiens, UniProt Q00056 201-287, W262F).
The target in assay [10] is HOXA2 (Homo sapiens, UniProt O43364 129-215).
Sequence of HOXA2 (Homo sapiens, UniProt O43364 129-215) (O43364 129-215): as the sequence (O43364 129-215 R185K) above, with K57R counted along it
The target of assay [11] is T1, VENTX (Homo sapiens, UniProt O95231 78-163, R121Q).
T1 sequence: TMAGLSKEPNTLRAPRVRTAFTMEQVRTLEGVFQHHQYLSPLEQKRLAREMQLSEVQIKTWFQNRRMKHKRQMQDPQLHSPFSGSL

Assay [12] deals with T2, VENTX (Homo sapiens, UniProt O95231 78-163, Y115F).
T2 sequence: T1 sequence with Y38F, Q44R

Assay [13] deals with VAX1 (Homo sapiens, UniProt Q5SQQ9 86-172).
Sequence of VAX1 (Homo sapiens, UniProt Q5SQQ9 86-172) (Q5SQQ9 86-172): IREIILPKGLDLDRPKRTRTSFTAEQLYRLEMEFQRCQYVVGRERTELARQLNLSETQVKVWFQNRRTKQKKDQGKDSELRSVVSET
Assay [14] deals with VAX1 (Homo sapiens, UniProt Q5SQQ9 86-172, T142I).
Sequence of VAX1 (Homo sapiens, UniProt Q5SQQ9 86-172, T142I) (Q5SQQ9 86-172 T142I): as the sequence (Q5SQQ9 86-172) above, with T57I counted along it
Assay [15] deals with VAX1 (Homo sapiens, UniProt Q5SQQ9 86-172, K157R).
Sequence of VAX1 (Homo sapiens, UniProt Q5SQQ9 86-172, K157R) (Q5SQQ9 86-172 K157R): as the sequence (Q5SQQ9 86-172) above, with K72R counted along it

Changes are numbered by the printed parent chain.

Sequence of HOXB4 (Homo sapiens, UniProt P17483 148-234, V174I) (P17483 148-234 V174I): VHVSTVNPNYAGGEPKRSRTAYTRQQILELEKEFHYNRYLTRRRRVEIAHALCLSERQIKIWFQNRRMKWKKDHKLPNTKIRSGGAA
Sequence of HOXA4 (Homo sapiens, UniProt Q00056 201-287, W262F) (Q00056 201-287 W262F): as the sequence (Q00056 201-287) above, with W62F counted along it
Sequence of HOXB4 (Homo sapiens, UniProt P17483 148-234) (P17483 148-234): as the sequence (P17483 148-234 V174I) above, with I27V counted along it
Sequence of HOXA2 (Homo sapiens, UniProt O43364 129-215, R185T) (O43364 129-215 R185T): as the sequence (O43364 129-215 R185K) above, with K57T counted along it
Sequence of HOXA4 (Homo sapiens, UniProt Q00056 201-287, R217L) (Q00056 201-287 R217L): as the sequence (Q00056 201-287) above, with R17L counted along it
Sequence of HOXA2 (Homo sapiens, UniProt O43364 129-215, Y150S) (O43364 129-215 Y150S): as the sequence (O43364 129-215 R185K) above, with Y22S, K57R counted along it
Sequence of HOXA4 (Homo sapiens, UniProt Q00056 201-287, W262R) (Q00056 201-287 W262R): as the sequence (Q00056 201-287) above, with W62R counted along it

ACATTAAT: the binding signal in [1] was 13 upbm affinity estimate (log intensity, higher = more binding, comparable within an allelic series); in assay [2] it was 10.6 upbm affinity estimate (log intensity, higher = more binding, comparable within an allelic series); in assay [3], 12.3 upbm affinity estimate (log intensity, higher = more binding, comparable within an allelic series); in assay [4], 12 upbm affinity estimate (log intensity, higher = more binding, comparable within an allelic series); in [5] it was 13.6 upbm affinity estimate (log intensity, higher = more binding, comparable within an allelic series); in assay [6], 13.2 upbm affinity estimate (log intensity, higher = more binding, comparable within an allelic series). In addition, the binding signal is 13.6 upbm affinity estimate (log intensity, higher = more binding, comparable within an allelic series) in [7]; 11 upbm affinity estimate (log intensity, higher = more binding, comparable within an allelic series) in assay [8]; 11.4 upbm affinity estimate (log intensity, higher = more binding, comparable within an allelic series) in assay [9]; 12.1 upbm affinity estimate (log intensity, higher = more binding, comparable within an allelic series) in [10].

On to GTCATTAA, for which the binding signal is 13.3 upbm affinity estimate (log intensity, higher = more binding, comparable within an allelic series) in [1]; 12.1 upbm affinity estimate (log intensity, higher = more binding, comparable within an allelic series) in [11]; 10.9 upbm affinity estimate (log intensity, higher = more binding, comparable within an allelic series) in assay [2]; 12.1 upbm affinity estimate (log intensity, higher = more binding, comparable within an allelic series) in assay [12]; 13.2 upbm affinity estimate (log intensity, higher = more binding, comparable within an allelic series) in assay [3]; 12.9 upbm affinity estimate (log intensity, higher = more binding, comparable within an allelic series) in assay [4]. In addition, the binding signal was 13.9 upbm affinity estimate (log intensity, higher = more binding, comparable within an allelic series) in [5]; 13.8 upbm affinity estimate (log intensity, higher = more binding, comparable within an allelic series) in assay [6]; 14.1 upbm affinity estimate (log intensity, higher = more binding, comparable within an allelic series) in [7]; 13.4 upbm affinity estimate (log intensity, higher = more binding, comparable within an allelic series) in [13]; 13.4 upbm affinity estimate (log intensity, higher = more binding, comparable within an allelic series) in assay [14]; 11 upbm affinity estimate (log intensity, higher = more binding, comparable within an allelic series) in [8]. Also, the binding signal in assay [9] is 12.6 upbm affinity estimate (log intensity, higher = more binding, comparable within an allelic series); in [10], 12.9 upbm affinity estimate (log intensity, higher = more binding, comparable within an allelic series); in assay [15], 13.3 upbm affinity estimate (log intensity, higher = more binding, comparable within an allelic series).

Consider ACTCATTA, for which the binding signal is 13 upbm affinity estimate (log intensity, higher = more binding, comparable within an allelic series) in assay [1]; 11.6 upbm affinity estimate (log intensity, higher = more binding, comparable within an allelic series) in assay [11]; 10.7 upbm affinity estimate (log intensity, higher = more binding, comparable within an allelic series) in assay [2]; 11.7 upbm affinity estimate (log intensity, higher = more binding, comparable within an allelic series) in [12]; 13 upbm affinity estimate (log intensity, higher = more binding, comparable within an allelic series) in assay [3]; 12.1 upbm affinity estimate (log intensity, higher = more binding, comparable within an allelic series) in [4]. Also, the binding signal in assay [5] was 13.6 upbm affinity estimate (log intensity, higher = more binding, comparable within an allelic series); in assay [6], 13.5 upbm affinity estimate (log intensity, higher = more binding, comparable within an allelic series); in assay [7] it was 13.8 upbm affinity estimate (log intensity, higher = more binding, comparable within an allelic series); in assay [13], 13.2 upbm affinity estimate (log intensity, higher = more binding, comparable within an allelic series); in [14], 13.1 upbm affinity estimate (log intensity, higher = more binding, comparable within an allelic series); in assay [8], 10.9 upbm affinity estimate (log intensity, higher = more binding, comparable within an allelic series). Moreover, the binding signal in assay [9] was 11.7 upbm affinity estimate (log intensity, higher = more binding, comparable within an allelic series); in [10], 12.6 upbm affinity estimate (log intensity, higher = more binding, comparable within an allelic series); in [15], 13.1 upbm affinity estimate (log intensity, higher = more binding, comparable within an allelic series).

As for CCTACAGG, the binding signal in assay [1] is 7.69 upbm affinity estimate (log intensity, higher = more binding, comparable within an allelic series); in [5], 7.75 upbm affinity estimate (log intensity, higher = more binding, comparable within an allelic series).

For CGGTTCCC, the binding signal is 7.65 upbm affinity estimate (log intensity, higher = more binding, comparable within an allelic series) in [1] and 7.57 upbm affinity estimate (log intensity, higher = more binding, comparable within an allelic series) in [5].

For the sequence CCCCCTCG, the binding signal in assay [1] was 7.86 upbm affinity estimate (log intensity, higher = more binding, comparable within an allelic series); in assay [3], 7.09 upbm affinity estimate (log intensity, higher = more binding, comparable within an allelic series); in [5] it was 7.85 upbm affinity estimate (log intensity, higher = more binding, comparable within an allelic series); in assay [6], 10.2 upbm affinity estimate (log intensity, higher = more binding, comparable within an allelic series); in assay [8], 10.3 upbm affinity estimate (log intensity, higher = more binding, comparable within an allelic series); in [10], 7.14 upbm affinity estimate (log intensity, higher = more binding, comparable within an allelic series).

In the case of CTAATGAC, the binding signal in assay [1] is 13.2 upbm affinity estimate (log intensity, higher = more binding, comparable within an allelic series); in [11] it was 11.9 upbm affinity estimate (log intensity, higher = more binding, comparable within an allelic series); in assay [2], 10.6 upbm affinity estimate (log intensity, higher = more binding, comparable within an allelic series); in [12], 11.9 upbm affinity estimate (log intensity, higher = more binding, comparable within an allelic series); in assay [3] it was 13.1 upbm affinity estimate (log intensity, higher = more binding, comparable within an allelic series); in [4], 12.1 upbm affinity estimate (log intensity, higher = more binding, comparable within an allelic series). Further, the binding signal in assay [5] is 13.9 upbm affinity estimate (log intensity, higher = more binding, comparable within an allelic series); in assay [6], 13.7 upbm affinity estimate (log intensity, higher = more binding, comparable within an allelic series); in assay [7] it was 13.9 upbm affinity estimate (log intensity, higher = more binding, comparable within an allelic series); in assay [13], 13.3 upbm affinity estimate (log intensity, higher = more binding, comparable within an allelic series); in [14] it was 13.2 upbm affinity estimate (log intensity, higher = more binding, comparable within an allelic series); in assay [8], 10.9 upbm affinity estimate (log intensity, higher = more binding, comparable within an allelic series). Moreover, the binding signal is 12 upbm affinity estimate (log intensity, higher = more binding, comparable within an allelic series) in assay [9]; 12.9 upbm affinity estimate (log intensity, higher = more binding, comparable within an allelic series) in [10]; 13.2 upbm affinity estimate (log intensity, higher = more binding, comparable within an allelic series) in assay [15].

In the case of CCTGACCC, the binding signal in assay [1] is 7.93 upbm affinity estimate (log intensity, higher = more binding, comparable within an allelic series); in [5] it was 7.87 upbm affinity estimate (log intensity, higher = more binding, comparable within an allelic series).

For GGCCCCCC, the binding signal was 7.99 upbm affinity estimate (log intensity, higher = more binding, comparable within an allelic series) in assay [1] and 7.93 upbm affinity estimate (log intensity, higher = more binding, comparable within an allelic series) in assay [5].

For the sequence ATTAATCG, the binding signal in [1] was 13 upbm affinity estimate (log intensity, higher = more binding, comparable within an allelic series); in assay [11], 11.6 upbm affinity estimate (log intensity, higher = more binding, comparable within an allelic series); in assay [2], 10.5 upbm affinity estimate (log intensity, higher = more binding, comparable within an allelic series); in assay [12], 11.4 upbm affinity estimate (log intensity, higher = more binding, comparable within an allelic series); in [4], 11.9 upbm affinity estimate (log intensity, higher = more binding, comparable within an allelic series); in assay [5], 13.7 upbm affinity estimate (log intensity, higher = more binding, comparable within an allelic series). In addition, the binding signal was 13.6 upbm affinity estimate (log intensity, higher = more binding, comparable within an allelic series) in assay [7] and 11.2 upbm affinity estimate (log intensity, higher = more binding, comparable within an allelic series) in assay [9].

As to GGAGCTCC, the binding signal in [1] was 7.69 upbm affinity estimate (log intensity, higher = more binding, comparable within an allelic series); in [5], 7.37 upbm affinity estimate (log intensity, higher = more binding, comparable within an allelic series); in assay [13] it was 7.36 upbm affinity estimate (log intensity, higher = more binding, comparable within an allelic series); in assay [14], 7.59 upbm affinity estimate (log intensity, higher = more binding, comparable within an allelic series); in assay [15], 7.58 upbm affinity estimate (log intensity, higher = more binding, comparable within an allelic series).

In the case of GCTAATGA, the binding signal was 13.3 upbm affinity estimate (log intensity, higher = more binding, comparable within an allelic series) in assay [1]; 11.9 upbm affinity estimate (log intensity, higher = more binding, comparable within an allelic series) in [11]; 10.5 upbm affinity estimate (log intensity, higher = more binding, comparable within an allelic series) in assay [2]; 11.9 upbm affinity estimate (log intensity, higher = more binding, comparable within an allelic series) in [12]; 13.1 upbm affinity estimate (log intensity, higher = more binding, comparable within an allelic series) in assay [3]; 12.1 upbm affinity estimate (log intensity, higher = more binding, comparable within an allelic series) in assay [4]. The binding signal in assay [5] was 14 upbm affinity estimate (log intensity, higher = more binding, comparable within an allelic series); in assay [6] it was 13.6 upbm affinity estimate (log intensity, higher = more binding, comparable within an allelic series); in assay [7], 13.9 upbm affinity estimate (log intensity, higher = more binding, comparable within an allelic series); in [13], 13.5 upbm affinity estimate (log intensity, higher = more binding, comparable within an allelic series); in assay [14], 13.3 upbm affinity estimate (log intensity, higher = more binding, comparable within an allelic series); in assay [8], 10.8 upbm affinity estimate (log intensity, higher = more binding, comparable within an allelic series). For the same sequence, the binding signal is 11.9 upbm affinity estimate (log intensity, higher = more binding, comparable within an allelic series) in assay [9]; 12.8 upbm affinity estimate (log intensity, higher = more binding, comparable within an allelic series) in assay [10]; 13.4 upbm affinity estimate (log intensity, higher = more binding, comparable within an allelic series) in assay [15].

The values are drawn from publication PMC11006913.
